Screening data as filed in PubChem.
This is one part of a sample in which hits are shown more often than they occur.
Cycloheximide cs – counter-screen for Shiga toxin inhibitors: cycloheximide protein synthesis inhibition; cell reporter, cycloheximide protein synthesis inhibition counterscreen; max response, %; 300,000 compounds, 12% hits; AID 2314; in the data active = max response mostly above about 13%, no sharp cut-off; inactive = mostly below about 14%; also: read at 38.3 µM for the half of the compounds with a filed dose; 0% is about no effect
SARS PLpro yeast – blocks SARS-CoV papain-like protease in a yeast assay; S. cerevisiae expressing SARS-CoV PLpro, growth rescue; Potency, µM (series often up to 32.9 µM), for inactives: top-dose activity, positive = growth rescue, hits mostly activators; 330,000 compounds, 0.19% hits; also: potency is read from the fitted curve at half-maximal effect; 0% is about no effect; nearly all actives have a fitted effect of over 55% in size
Shiga inhibitor – inhibitors of Shiga toxin in Vero cells | Vero cells, Shiga toxin protein synthesis inhibition reporter | inhibition, % at 38.7 µM | 290,000 compounds, 9.2% hits | AID 2315; in the data active = inhibition mostly above about 28%, no sharp cut-off; inactive = mostly below about 43%; also: 0% is about no effect
LmPK inh – blocks Leishmania mexicana pyruvate kinase activity; Q27686; purified LmPK, Kinase-Glo ATP luminescence, 1 h; Potency, µM (highest dose often 57.5 µM), without a hit: top-dose activity change, negative = inhibition, hits mostly inhibitors; 290,000 compounds, 0.37% hits; AID 1721; active = well fitted curve in the direction sought with a large enough effect; inconclusive = small, poorly fitted or top-dose-only effect, or another doubt; inactive = no such curve, though single readings can be large; an effect the other way counts as inactive or inconclusive; also: potency is read from the fitted curve at half-maximal effect; % is scaled to controls: 0 for no effect and ±100 for the full control effect
Target sequence (Q27686 whole entry, looked up): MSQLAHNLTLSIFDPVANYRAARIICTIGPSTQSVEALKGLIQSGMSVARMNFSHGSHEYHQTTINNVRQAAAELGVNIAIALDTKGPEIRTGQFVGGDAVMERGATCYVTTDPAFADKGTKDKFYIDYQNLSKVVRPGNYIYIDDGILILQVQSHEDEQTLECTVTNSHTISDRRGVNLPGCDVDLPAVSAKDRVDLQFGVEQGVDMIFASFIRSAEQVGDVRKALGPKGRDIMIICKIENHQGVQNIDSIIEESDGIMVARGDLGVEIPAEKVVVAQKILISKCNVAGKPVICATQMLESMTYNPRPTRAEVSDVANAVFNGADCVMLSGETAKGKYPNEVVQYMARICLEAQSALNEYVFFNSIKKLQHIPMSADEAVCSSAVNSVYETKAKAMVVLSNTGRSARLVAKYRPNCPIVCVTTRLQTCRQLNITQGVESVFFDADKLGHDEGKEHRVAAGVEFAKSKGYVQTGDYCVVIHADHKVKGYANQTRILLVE
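Screened at intermediate enzyme activity to detect both inhibitors and activators: LmPK at 0.1 nM, with a 0.5 nM enzyme column as activation reference. PEP 0.5 mM, ADP 0.1 mM; ATP detected by luminescence after 1 h.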
Tb PYK inh – T. brucei pyruvate kinase inhibition. Q57TT1. TbPYK enzyme, Kinase-Glo Plus ATP luminescence, 45 min. 410,000 compounds, 0.12% hits. Potency, µM (top dose mostly 76.8 µM), for inactives: top-dose activity, negative = inhibition, most hits filed as inhibitors; active = well fitted curve in the direction sought with a large enough effect; inconclusive = small, poorly fitted or top-dose-only effect, or another doubt; inactive = no such curve, though single readings can be large; an effect the other way counts as inactive or inconclusive; also: potency is read from the fitted curve at half-maximal effect; % is scaled to controls: 0 for no effect and ±100 for the full control effect; nearly all actives have a fitted effect of over 50% in size
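TbPYK + substrate in 50 mM TEA pH 7.2, 100 mM KCl, 10 mM MgCl2, 0.05% BSA, 0.01% Tween-20; cpd pinned; ADP 130 uM final; 45 min RT; Kinase-Glo Plus 10 min; luminescence endpoint.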
NS1 inh – inhibitors of influenza NS1 protein function; Potency, µM (highest dose often 46.1 µM), for the others: at the highest dose activity, positive = more growth; AID 2326; 270,000 compounds, 0.4% hits; also: potency is read from the fitted curve at half-maximal effect; actives are rising curves; nearly all actives have a fitted effect of over 50% in size
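Read-out: OD600 growth recovery of NS1-expressing budding yeast. Cells grown overnight at 30C in -URA glucose medium, washed, resuspended and diluted 1:100 in 2% galactose assay medium, pH 6.0. Same strain lacking NS1 served as positive control.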
Active calls of the source: *; [ ] = another dose, or the depositor's remark. Unless noted, calls follow the shape of the full dose curve.

Results for Cc1cc(O)c(/C=N/Nc2ccccc2Cl)c(=O)o1 ?
Cycloheximide cs: 22*; SARS PLpro yeast: -4%; Shiga inhibitor: 24; LmPK inh: -17%; Tb PYK inh: 6%; NS1 inh: -27%

Results for CCCc1ccc(-c2ccc(C(=O)O)cc2)nc1 ?
Cycloheximide cs: 26*; SARS PLpro yeast: -15%; Shiga inhibitor: 65*; LmPK inh: inconclusive; Tb PYK inh: -8%; NS1 inh: -35%

Results for CCOc1ccc(Nc2ncnc3c2cnn3-c2ccccc2)cc1 ?
Cycloheximide cs: -3; SARS PLpro yeast: 2%; Shiga inhibitor: 3; LmPK inh: 0%; Tb PYK inh: 0%; NS1 inh: -39%

What do the screens show for `O=C(Nc1cccc(O)c1)c1cccc(S(=O)(=O)N2CCCCCC2)c1`?
Cycloheximide cs: 23*; SARS PLpro yeast: 8%; Shiga inhibitor: 44*; LmPK inh: -1%; Tb PYK inh: 3%; NS1 inh: 5%

How did COc1ccc(-c2csc(/C(C#N)=C\c3cccc([N+](=O)[O-])c3)n2)cc1 do in these assays?
Cycloheximide cs: 1; SARS PLpro yeast: 3%; Shiga inhibitor: -8; LmPK inh: -3%; NS1 inh: -6%

Results for COc1ccc(NC(=O)c2ccc(Oc3ncccn3)cc2)cc1 ?
Cycloheximide cs: 22*; SARS PLpro yeast: 0%; Shiga inhibitor: 57*; LmPK inh: -4%; Tb PYK inh: 4%; NS1 inh: -4%

How did Cc1cc(OCCN2CCOCC2)ccc1Cl do in these assays?
Cycloheximide cs: 32*; SARS PLpro yeast: -7%; Shiga inhibitor: 138*; LmPK inh: -5%; Tb PYK inh: 4%; NS1 inh: -1%

What do the screens show for `CCCn1nnc(NC(=O)/C=C/c2ccccc2)n1`?
Cycloheximide cs: 17*; SARS PLpro yeast: -1%; Shiga inhibitor: 52; LmPK inh: 0%; Tb PYK inh: -6%; NS1 inh: -8%

Results for CCc1ccc(NC(=O)C2=CC=CN3CCS(=O)(=O)N=C23)cc1 ?
SARS PLpro yeast: 1%; Tb PYK inh: -6%

What do the screens show for `Cc1cccc(N2CCN(C(=O)CSc3nnnn3C3CC3)CC2)c1C`?
SARS PLpro yeast: -2%; Tb PYK inh: -2%

Results for Cc1ccc(Cl)cc1N1CCN(C(=O)c2cnc(N3CCOCC3)c3ccccc23)CC1 ?
Tb PYK inh: 0%

How did O=C(Nc1ccccc1C(=O)N1CCCCC1)c1ccc(Cl)cc1Cl do in these assays?
Cycloheximide cs: -1; SARS PLpro yeast: 0%; Shiga inhibitor: 4; LmPK inh: -1%; Tb PYK inh: -5%; NS1 inh: inconclusive

What do the screens show for `Nc1ccc(S(N)(=O)=O)cc1`?
Tb PYK inh: 6%

What do the screens show for `Nc1nnc(SCc2coc(-c3ccc(Cl)cc3)n2)s1`?
Cycloheximide cs: 39*; SARS PLpro yeast: -4%; Shiga inhibitor: 64*; LmPK inh: 0%; Tb PYK inh: 1%; NS1 inh: -5%

What do the screens show for `COc1ccc(-c2cc(=NCCCCCC(=O)O)c3cc(C)ccc3o2)cc1`?
Cycloheximide cs: 12; SARS PLpro yeast: 6%; Shiga inhibitor: 5; LmPK inh: 1%[11.5 µM]; Tb PYK inh: -2%

How did CCN(CC)S(=O)(=O)c1cc(C(=O)Nc2ccc(Cl)cn2)ccc1C do in these assays?
Cycloheximide cs: 33*; SARS PLpro yeast: -6%; Shiga inhibitor: 79*; LmPK inh: 0%; Tb PYK inh: 6%; NS1 inh: -23%

Results for CCCCCc1ccc(-c2nnc(N)s2)cc1 ?
Cycloheximide cs: 43*; SARS PLpro yeast: -4%; Shiga inhibitor: 74*; LmPK inh: 1%; Tb PYK inh: 11%; NS1 inh: -37%

How did COc1ccc(NC(=O)C2Cc3c(-c4cccc(C(C)=O)c4)ccnc3O2)cn1 (configuration not stated) do in these assays?
Tb PYK inh: -1%

What do the screens show for `CCCNC(=O)Nc1ccc(C(F)(F)F)cc1`?
Cycloheximide cs: 18*; SARS PLpro yeast: -3%; Shiga inhibitor: 43*; LmPK inh: -3%; Tb PYK inh: -9%; NS1 inh: -4%

How did COc1cccc(-c2nc(SCc3cccc(Br)c3)n3[nH]c(=O)cc3n2)c1 do in these assays?
Tb PYK inh: 0%

How did CCc1ccc(N(C(=O)c2ccco2)C(C(=O)NC2CCCC2)c2ccncc2)cc1 (configuration not stated) do in these assays?
Cycloheximide cs: 15*; SARS PLpro yeast: -3%; Shiga inhibitor: 74*; LmPK inh: -4%; Tb PYK inh: 1%; NS1 inh: -7%

What do the screens show for `O=C(CSc1ccc(Cl)cc1)N1CCCC1`?
Cycloheximide cs: 46*; SARS PLpro yeast: 2%; Shiga inhibitor: 65; LmPK inh: 0%; Tb PYK inh: inconclusive; NS1 inh: 2%

What do the screens show for `OCc1ccccc1-c1cnc2sc(NCc3ccc(F)cc3)nn12`?
Tb PYK inh: 3%

Results for CCC(=O)Nc1ccc(-c2nnc3c4ccccc4c(C)nn23)cc1 ?
Tb PYK inh: 1%

How did COc1ccc2cc(CNCCOCCOCCNCc3ccc4cc(OC)ccc4c3)ccc2c1 do in these assays?
Tb PYK inh: 2%

What do the screens show for `COc1ccccc1NC(=O)COc1ccccc1`?
Cycloheximide cs: 17*; SARS PLpro yeast: -11%; Shiga inhibitor: 35; LmPK inh: 0%; Tb PYK inh: -3%; NS1 inh: -55%

How did Cc1cc(O)ccc1Nc1nc(-c2cccnc2)cs1 do in these assays?
Cycloheximide cs: 31*; SARS PLpro yeast: -4%; Shiga inhibitor: 51*; LmPK inh: -9%; Tb PYK inh: -29%; NS1 inh: 4%

How did O=C(NCc1ccco1)c1cccc(S(=O)(=O)N2CCCC2)c1 do in these assays?
Cycloheximide cs: -3; SARS PLpro yeast: 2%; Shiga inhibitor: -3; LmPK inh: 13%; Tb PYK inh: -4%; NS1 inh: inconclusive

Results for N/C(=N\OC(=O)COc1ccc(Cl)cc1Br)c1ccncc1 ?
Cycloheximide cs: 64*; SARS PLpro yeast: -3%; Shiga inhibitor: 137*; LmPK inh: 3%; Tb PYK inh: 2%; NS1 inh: 0%

What do the screens show for `COc1ccccc1C=NN=C(NN=Cc1ccccc1OC)NN=Cc1ccccc1OC`?
Tb PYK inh: 0%

How did CCN(CC)c1ccc(NC(=O)c2ccc3c(c2)OCO3)c(C)c1 do in these assays?
Cycloheximide cs: 17*; SARS PLpro yeast: 8%; Shiga inhibitor: 13; LmPK inh: 1%; Tb PYK inh: inconclusive; NS1 inh: -7%

What do the screens show for `O=C(CCc1ccccc1)NC(=S)Nc1ccccc1[N+](=O)[O-]`?
Cycloheximide cs: 12; SARS PLpro yeast: 1%; Shiga inhibitor: 33; LmPK inh: 0%; Tb PYK inh: 1%; NS1 inh: -21%
